In this assay the target is Voltage-dependent L-type calcium channel subunit alpha-1D (Homo sapiens) (UniProt Q01668). Kind of assay: inhibitors of CaV1.3 ICDI-IQ binding, dose response, cell-based, HEK293, YFP-IQ/CFP-ICDI FRET, cherry-picks (AID 1053205). The settings on record: HEK293 YFP-IQ/CFP-ICDI FRET ratio, 10 min; series mostly up to 35 µM.

Entries with a potency or affinity are not part of this list. Inconclusive results are not listed. The source made the active and inactive calls.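 The calls were made as follows: active = compounds lowering the FRET ratio whose fitted half-maximal concentration is at most twice their top tested dose; inconclusive = flat partial drop between 30 and 70 percent, or bad fit; inactive = the rest.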

Sequence of Voltage-dependent L-type calcium channel subunit alpha-1D (Homo sapiens) (Q01668 whole entry, looked up): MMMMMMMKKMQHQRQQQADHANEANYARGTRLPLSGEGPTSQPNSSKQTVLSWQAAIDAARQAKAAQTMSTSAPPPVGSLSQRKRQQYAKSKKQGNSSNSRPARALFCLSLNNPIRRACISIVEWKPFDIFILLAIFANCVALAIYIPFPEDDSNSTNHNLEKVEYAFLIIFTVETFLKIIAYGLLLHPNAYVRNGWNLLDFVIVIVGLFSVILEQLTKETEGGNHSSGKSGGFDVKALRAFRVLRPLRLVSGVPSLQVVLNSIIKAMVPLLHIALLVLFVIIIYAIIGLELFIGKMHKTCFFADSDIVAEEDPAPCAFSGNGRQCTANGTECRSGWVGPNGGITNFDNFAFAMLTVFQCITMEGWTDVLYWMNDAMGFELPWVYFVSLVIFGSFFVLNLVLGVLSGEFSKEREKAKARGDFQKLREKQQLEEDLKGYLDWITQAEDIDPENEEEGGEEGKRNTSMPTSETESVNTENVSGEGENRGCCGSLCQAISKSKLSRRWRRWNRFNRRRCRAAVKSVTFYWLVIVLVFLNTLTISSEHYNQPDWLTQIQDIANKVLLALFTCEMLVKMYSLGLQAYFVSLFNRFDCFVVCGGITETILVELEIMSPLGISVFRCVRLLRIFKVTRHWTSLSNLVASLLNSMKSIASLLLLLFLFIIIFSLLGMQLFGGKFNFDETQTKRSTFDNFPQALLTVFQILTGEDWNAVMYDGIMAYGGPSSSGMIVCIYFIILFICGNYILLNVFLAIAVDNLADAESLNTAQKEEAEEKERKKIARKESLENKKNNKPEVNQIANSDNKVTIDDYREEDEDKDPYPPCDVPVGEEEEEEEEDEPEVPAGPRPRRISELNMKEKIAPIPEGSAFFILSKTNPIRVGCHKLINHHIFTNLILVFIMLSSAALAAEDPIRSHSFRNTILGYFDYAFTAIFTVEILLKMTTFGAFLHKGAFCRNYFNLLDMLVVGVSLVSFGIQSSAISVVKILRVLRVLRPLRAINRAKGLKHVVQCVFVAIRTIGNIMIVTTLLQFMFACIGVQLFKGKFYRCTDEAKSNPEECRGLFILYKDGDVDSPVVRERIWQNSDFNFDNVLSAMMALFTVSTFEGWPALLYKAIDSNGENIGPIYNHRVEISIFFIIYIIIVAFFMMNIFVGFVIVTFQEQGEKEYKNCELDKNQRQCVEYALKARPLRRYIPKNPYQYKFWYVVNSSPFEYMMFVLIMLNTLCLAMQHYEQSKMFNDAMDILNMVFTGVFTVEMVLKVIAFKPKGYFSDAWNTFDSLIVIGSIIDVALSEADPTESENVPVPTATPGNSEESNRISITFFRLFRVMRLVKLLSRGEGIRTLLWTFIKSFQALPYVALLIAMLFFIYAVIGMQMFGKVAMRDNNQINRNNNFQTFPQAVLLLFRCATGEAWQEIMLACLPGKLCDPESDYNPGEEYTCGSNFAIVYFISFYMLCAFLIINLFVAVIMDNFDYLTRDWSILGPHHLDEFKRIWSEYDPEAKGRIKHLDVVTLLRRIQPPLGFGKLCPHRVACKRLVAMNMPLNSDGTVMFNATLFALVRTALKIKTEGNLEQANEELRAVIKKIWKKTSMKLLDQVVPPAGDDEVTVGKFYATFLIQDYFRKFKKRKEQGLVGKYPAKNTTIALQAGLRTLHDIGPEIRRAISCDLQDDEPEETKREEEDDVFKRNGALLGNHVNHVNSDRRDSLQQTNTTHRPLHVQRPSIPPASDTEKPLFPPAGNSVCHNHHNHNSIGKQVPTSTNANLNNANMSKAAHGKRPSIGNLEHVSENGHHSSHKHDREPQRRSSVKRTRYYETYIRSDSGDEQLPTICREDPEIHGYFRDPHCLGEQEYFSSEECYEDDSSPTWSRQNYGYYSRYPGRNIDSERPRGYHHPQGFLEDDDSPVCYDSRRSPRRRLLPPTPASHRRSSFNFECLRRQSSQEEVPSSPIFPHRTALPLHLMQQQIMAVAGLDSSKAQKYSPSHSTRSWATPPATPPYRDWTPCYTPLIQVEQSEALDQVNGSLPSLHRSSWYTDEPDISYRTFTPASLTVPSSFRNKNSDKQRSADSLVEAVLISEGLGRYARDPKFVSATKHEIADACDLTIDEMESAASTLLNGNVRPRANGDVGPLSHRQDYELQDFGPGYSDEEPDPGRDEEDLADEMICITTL

Turning to `CC(C)OP(=O)(O)NC(=O)c1ccccc1`, the outcome was inactive.

Consider `N#CC1=C(N)Oc2cc(O)ccc2C1c1ccc2c(c1)OCO2` (configuration not stated), for which the result was inactive.

(Values after PubChem BioAssay AID1053205 (Broad Institute, 2014).)
